Most compounds without a hit are left out; they make up all but 1.2% or so of the library.
PKM2 act: qHTS Assay for Activators of Human Muscle isoform 2 Pyruvate Kinase | hit rate 0.34% among 260,000 | Potency, µM (highest dose often 57.5 µM), hits mostly activators | purified PKM2, Kinase-Glo ATP luminescence, activation; response scale: 0% is enzyme alone, no compound; note: nearly all actives have a fitted effect of over 55% in size
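Kinase-Glo luminescence reports ATP generated from ADP (0.1 mM) and PEP (0.5 mM) by purified hPK-M2 after 1 h at room temperature, pH 7.2 imidazole buffer; intermediate enzyme activity allows detecting inhibitors and activators.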
HTT aggregate: qHTS Multiplex Assay to Identify Dual Action Probes in a Cell Model of Huntington: Aggregate Formation (GFP); Potency, µM (titrated, usually from 46.1 µM), hits mostly inhibitors; hit rate 1.1% among 220,000; PC12 HttQ103-GFP aggregates, Acumen cytometry, 40 h; note: nearly all actives have a fitted effect of over 60% in size
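Multiplexed with ATP-based cell death, this channel scores GFP aggregates in PC12 cells expressing inducible HTTex1-Q103-GFP. Induction used 100 nM tebufenozide; compounds were tested in concentration series.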
GLA inh pH 4.5: qHTS Assay for Inhibitors of Human alpha-Galactosidase at pH 4.5. Alpha-galactosidase A (Homo sapiens), P06280. purified enzyme, 4-MU-alpha-Gal fluorescence, pH 4.5. activity change, negative = inhibition, % at 105 µM. 230,000 tested, under 10 active. AID 1467, 2008
Target sequence (P06280 whole entry, looked up): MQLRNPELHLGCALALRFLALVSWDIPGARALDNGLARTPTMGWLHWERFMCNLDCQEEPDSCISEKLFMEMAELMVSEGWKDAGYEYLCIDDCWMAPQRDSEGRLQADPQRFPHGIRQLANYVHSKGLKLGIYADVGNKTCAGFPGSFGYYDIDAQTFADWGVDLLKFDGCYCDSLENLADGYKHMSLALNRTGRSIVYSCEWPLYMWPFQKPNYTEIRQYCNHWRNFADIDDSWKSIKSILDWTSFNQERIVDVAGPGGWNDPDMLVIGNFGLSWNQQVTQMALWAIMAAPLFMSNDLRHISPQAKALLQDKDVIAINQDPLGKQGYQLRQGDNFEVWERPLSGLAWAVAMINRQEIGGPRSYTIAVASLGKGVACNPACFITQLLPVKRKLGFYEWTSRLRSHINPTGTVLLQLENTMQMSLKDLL
GLA spleen mod: qHTS Assay for Inhibitors and Activators of Human alpha-Galactosidase From Spleen Homogenate | Alpha-galactosidase A (Homo sapiens), P06280 | human spleen homogenate, 4MU-alpha-Gal fluorescence, 40 min | Potency, µM (series often up to 80 µM), usual class: inhibitors | hit rate 0.008% among 240,000 | AID 2107, 2009
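Fluorogenic readout (Ex 365/Em 440 nm) of 4-methylumbelliferone released from 1 mM 4-MU-alpha-galactoside by spleen homogenate, 40 min at 37C, pH 5.0. Data normalized to no-enzyme and enzyme controls; Hill-equation AC50 from compound titrations.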
HTT cytoprotect: qHTS Multiplex Assay to Identify Dual Action Probes in a Cell Model of Huntington: Cytoprotection (ATP); PC12 HTT-Q103 induced, cytoprotection, ATP luminescence, 40 h; Potency, µM (titrated, usually from 56.4 µM), actives largely listed as activators; hit rate 0.14% among 230,000; AID 1471, 2008; note: nearly all actives have a fitted effect of over 45% in size
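PC12 cells stably carrying ecdysone-inducible Htt exon 1 (Q103)–GFP were induced with 100 nM tebufenozide (final) alongside library compounds in a dose series. Cytoprotection was scored as retained ATP by ATPlite luminescence.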
Large screens that a line does not name were inactive. Calls come from the whole dose curve; as a rule, active = well fitted curve in the direction sought with a large enough effect; inconclusive = small, poorly fitted or top-dose-only effect, or another doubt; inactive = no such curve, though single readings can be large; an effect the other way counts as inactive or inconclusive.

CCN=C(N)CSS(=O)(=O)O	none (no result: PKM2 act, HTT aggregate, GLA inh pH 4.5, GLA spleen mod)
COc1ccc(C(=O)/C=C/C(=O)N(CC(=O)NC2CCCCC2)Cc2ccc(F)cc2)c(O)c1	PKM2 act 7.9µM
CCN1C(=O)[C@H]2[C@H]3[C@H](O)[C@H](O)C/C(=N/O[C@@H]4O[C@@H](COC(C)=O)[C@@H](OC(C)=O)[C@@H](OC(C)=O)[C@H]4OC(C)=O)[C@H]3CC[C@@H]2C1=O	none (no result: PKM2 act, HTT aggregate, GLA inh pH 4.5)
CC(C)(C)NC(=O)[C@@H]1C[C@H]2CCCC[C@@H]2CN1C[C@H](O)[C@H](Cc1ccccc1)NC(=O)[C@@H](CC(N)=O)NC(=O)c1ccc2ccccc2n1	none (no result: PKM2 act, HTT aggregate)
COc1ccc(S(=O)(=O)N2CCN(c3c(C)cccc3C)CC2)cc1OC	HTT aggregate inconclusive
CC1CN(S(=O)(=O)c2ccc(C(=O)Nc3nnc(-c4ccco4)o3)cc2)CC(C)O1 (configuration not stated)	HTT aggregate inconclusive
C/C=C/C=C\C(=O)Nc1cccc(C2=NOC3(C2)C[C@H](C(N)=O)N(C(=O)/C=C/C)C3)c1 (some centres not stated)	PKM2 act inconclusive
N#CC(=C(/N)Sc1ccccc1N)/C(C#N)=C(\N)Sc1ccccc1N	none (no result: PKM2 act, HTT aggregate, GLA inh pH 4.5)
COc1ccccc1OCC(=O)c1[nH]c(C)c(C(C)=O)c1C	HTT aggregate inconclusive
COc1cccc(-c2csc3nc[nH]c(=O)c23)c1	PKM2 act 28µM
Cc1nc(C)n(CC(O)COc2ccc3cc(Br)ccc3c2)n1 (configuration not stated)	HTT aggregate 13µM
Cc1cc(NC(=O)CCCS(=O)(=O)c2nc(-c3cccs3)cc(C(F)(F)F)n2)no1	HTT aggregate 10µM
COc1ccccc1CCn1c(=O)c(C)nc2cncnc21	none (no result: PKM2 act, HTT aggregate, GLA inh pH 4.5)
C[N+](C)(C)CCN(Cc1cccs1)c1ccccn1	none (no result: PKM2 act, HTT aggregate, GLA inh pH 4.5, GLA spleen mod)
COC(=O)CC1C(C)(C)C2(O)OC34CC2C(=O)[C@@]1(C)C3CC[C@]1(C)C4=CC(=O)OC1c1ccoc1 (some centres not stated)	none (no result: PKM2 act, HTT aggregate)
O=S(=O)(NCCCO)c1ccc2c(c1)Cc1cc(S(=O)(=O)NCCCO)ccc1-2	PKM2 act 13µM
CC(C)CO/N=C1/C[C@@H](O)[C@@H](O)[C@@H]2[C@@H]3C(=O)N(Cc4ccccc4)C(=O)[C@H]3CC[C@@H]12	HTT cytoprotect 2.8µM (no result: PKM2 act, HTT aggregate, GLA inh pH 4.5)
CCc1c(C)nc2ccc(Br)cc2c1SCCC#N	HTT aggregate 7.9µM
O=C(NC(=S)Nc1ccccc1O)c1ccc(-c2ccc(Cl)cc2)o1	HTT aggregate 11µM
Cn1cnnc1SCC(=O)N1N=C2/C(=C/c3ccco3)CCCC2C1c1ccco1 (configuration not stated)	PKM2 act 28µM
COc1ccc(NC(=O)/C(Cl)=C(/Cl)S(=O)Cc2ccccc2)cn1 (configuration not stated)	HTT aggregate 5.01µM
CCN(CC)C(=O)Nc1ccc(OC[C@H](O)CNC(C)(C)C)c(C(C)=O)c1	none (no result: PKM2 act, GLA inh pH 4.5, GLA spleen mod)
COc1cc(OC)cc(-c2nnc(Nc3nc4c(F)cccc4s3)o2)c1	PKM2 act 7.1µM
Cc1cccc(S(=O)(=O)N2CCN(Cc3ccc4c(c3)OCO4)CC2)c1	none (no result: HTT aggregate, GLA inh pH 4.5, GLA spleen mod, HTT cytoprotect)
CCCCOc1ncnc2c1[nH]c1ccc(F)cc12	HTT aggregate 3.2µM
CC(C)CNS(=O)(=O)c1ccc(CCC(=O)N2CCN(Cc3ccc4c(c3)OCO4)CC2)cc1	HTT aggregate 11µM
Cc1ccc(C)c(N2CCN(C(=O)c3ccc(CS(=O)(=O)c4ccccc4C)o3)CC2)c1	HTT aggregate 28µM
C[C@@H](SCc1ccccc1)C(=O)O	none (no result: PKM2 act, HTT aggregate, GLA inh pH 4.5, GLA spleen mod)
O=C(Nc1cccc(S(=O)(=O)N2CCCCC2)c1)Nc1ccc(Cl)cc1Cl	HTT aggregate 14µM
CCCCN(CC)c1nc(C)nc2c1c(C)c(C)n2-c1c(C)cc(C)cc1C	none (no result: PKM2 act, HTT aggregate, GLA inh pH 4.5, HTT cytoprotect)
COc1ccccc1C(=O)Nc1nnc(-c2ccc(F)cc2)o1	none
O=C(O)Cc1cccnc1	none (no result: PKM2 act, HTT aggregate, GLA inh pH 4.5, GLA spleen mod)
CCCn1c(NC(=O)c2ccccc2)nc2ccccc21	none
O=C(c1ccc(S(=O)(=O)NCc2ccco2)cc1)N1CCN(Cc2ccccc2)CC1	PKM2 act 7.9µM
CCC1CCCCN1S(=O)(=O)c1ccc(NC(=O)c2cccnc2)cc1 (configuration not stated)	none (no result: HTT aggregate, GLA inh pH 4.5, GLA spleen mod, HTT cytoprotect)
CCOC(=O)c1sc(NC(=O)c2ccncc2)c(C#N)c1C	HTT aggregate 20µM (no result: HTT cytoprotect)
Cc1ccccc1NC(=S)NCCC(c1ccccc1)c1ccccc1	HTT aggregate inconclusive
c1ccc(N2CCN(c3ncnc4sc5c(c34)CCC5)CC2)cc1	HTT aggregate 11.2µM
Clc1ccccc1CONc1ncnc2nonc12	PKM2 act 16µM (no result: HTT cytoprotect)
CN(C)S(=O)(=O)c1ccc2c(c1)nc(CCC(=O)NCC1CCCCC1)n2C	none
COc1ccc(S(=O)(=O)Nc2cccc(Cl)c2)cc1OC	PKM2 act inconclusive
COCC(=O)Nc1cc(Sc2ccccc2)ccc1N=C(NC(=O)OC)NC(=O)OC	none (no result: PKM2 act, GLA inh pH 4.5, GLA spleen mod)
Cc1cc2c(c(C)c1Cl)C(c1ccc3c(c1)OCO3)CC(c1ccccc1)O2 (configuration not stated)	none (no result: PKM2 act, HTT aggregate, GLA inh pH 4.5, HTT cytoprotect)
O=C(CCCc1nc2ccccc2s1)N1CCN(S(=O)(=O)c2cccs2)CC1	PKM2 act 4.5µM
N#Cc1cccc(NC(=O)N2CCCC3(CCN(C(=O)c4ccco4)CC3)C2)c1	none (no result: PKM2 act, HTT aggregate, GLA inh pH 4.5)
CCCCCCC(C)n1[nH]c(=O)c2c(C)cc(=O)[nH]c21 (configuration not stated)	PKM2 act inconclusive, HTT aggregate 11.2µM
O=C(OCc1ccccc1F)c1ccc2c(c1)-c1ccccc1C2=O	HTT aggregate 0.79µM
CCOc1ccc2c(c1)s/c(=N\S(=O)(=O)c1ccc(OC)cc1)n2C(F)F	PKM2 act 1.6µM
OC(COC(c1ccc(Cl)cc1)c1ccc(Cl)cc1)CN1CCN(c2ccccn2)CC1 (configuration not stated)	HTT aggregate 32µM
Cc1sc2nc(CN3CCN(c4ccc(O)cc4)CC3)[nH]c(=O)c2c1C	PKM2 act 1.26µM
CSc1cccc(NS(=O)(=O)c2ccc3c(c2)oc(=O)n3C)c1	PKM2 act 7.9µM, HTT aggregate inconclusive
CCCCOc1ncnc2c1[nH]c1ccc(OCC)cc12	none
CCCCc1c(C)nc2ccc(Br)cc2c1SCCC#N	HTT aggregate inconclusive
C=C1c2cccc(OC)c2O[C@H](C(=O)OCC)[C@@H]1CCC(C)C	none (no result: PKM2 act, HTT aggregate)
Cn1c(=O)c2cc(S(=O)(=O)Nc3cccc(F)c3)ccc2n(C)c1=O	PKM2 act 5µM, HTT aggregate inconclusive
O=C(/C=C/c1cccc2ccccc12)c1ccncc1	none
